Source: PubChem BioAssay AID488969 (Vanderbilt High Throughput Screening Facility, 2010)
In all, about 110,000 compounds were measured (“z-score”: median about -0.1, highest 2% from about 2 on). The entries come from a sample that favours the highest values as a whole. Activity calls are given as the source filed them.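 Rule for the calls: active = z-score in the third read window above 3 or below -3; inactive = the rest.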

Each compound was assayed against Metabotropic glutamate receptor 8 (Rattus norvegicus) (UniProt P70579) (assay: rat mGluR8 modulators via GIRK flux, primary screen, cell-based, thallium flux, HTS (AID 488969)). Settings: HEK293 rat mGluR8, GIRK (G protein-gated inwardly rectifying potassium channel) thallium flux, FluoZin2; at 10 µM; stronger effect = higher value; submaximal glutamate (EC20) added with thallium.
Sequence of Metabotropic glutamate receptor 8 (Rattus norvegicus) (P70579 whole entry, looked up): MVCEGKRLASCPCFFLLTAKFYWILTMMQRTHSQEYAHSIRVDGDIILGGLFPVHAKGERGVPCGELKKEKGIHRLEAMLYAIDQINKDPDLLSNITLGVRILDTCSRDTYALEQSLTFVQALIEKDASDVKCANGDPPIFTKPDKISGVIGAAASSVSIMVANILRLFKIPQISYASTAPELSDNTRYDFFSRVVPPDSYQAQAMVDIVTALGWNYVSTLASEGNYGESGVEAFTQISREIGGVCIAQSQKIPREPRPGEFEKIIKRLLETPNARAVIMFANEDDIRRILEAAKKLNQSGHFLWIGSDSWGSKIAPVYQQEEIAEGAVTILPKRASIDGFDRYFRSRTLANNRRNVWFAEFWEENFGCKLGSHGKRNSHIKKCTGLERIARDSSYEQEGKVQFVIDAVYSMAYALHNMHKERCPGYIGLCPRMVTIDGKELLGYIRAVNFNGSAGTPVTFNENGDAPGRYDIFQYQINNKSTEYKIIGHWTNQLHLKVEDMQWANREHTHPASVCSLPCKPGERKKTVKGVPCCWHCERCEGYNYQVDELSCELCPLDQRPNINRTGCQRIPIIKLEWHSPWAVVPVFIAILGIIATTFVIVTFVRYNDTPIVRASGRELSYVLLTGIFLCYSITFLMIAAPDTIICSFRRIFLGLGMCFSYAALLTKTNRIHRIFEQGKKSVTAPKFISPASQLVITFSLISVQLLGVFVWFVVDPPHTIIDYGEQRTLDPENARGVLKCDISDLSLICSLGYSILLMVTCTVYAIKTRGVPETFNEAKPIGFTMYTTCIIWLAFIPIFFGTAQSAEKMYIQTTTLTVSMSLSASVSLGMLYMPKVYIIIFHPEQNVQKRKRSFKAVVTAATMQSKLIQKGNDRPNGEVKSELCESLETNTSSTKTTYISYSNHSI

SMILES	z-score
CC12CC3(C)CC(C)(C1)CC(C(=O)NC(=S)NC(C)(C)C)(C2)C3	0.0601
O=C(Nc1cccc(F)c1)NC1CCCCC1	0.258
O=C(NCCO)c1nc2ccccc2s1	1.28
O=C(NC(=S)Nc1ccc(S(=O)(=O)NC2CCCCC2)cc1)c1cccs1	0.16
Cc1ccnc2nc(C(=O)Nc3ccc(N4CCOCC4)cc3)nn12	0.0976
CCCN(CCC)C(=O)c1ccccc1C(=O)N(CCC)CCC	-0.328
NNc1nnc(-c2ccccc2)c(-c2ccccc2)n1	-0.209
Cc1ccc(Cn2c(SCC(C)C)nc3c2c(=O)n(C)c(=O)n3C)cc1	-0.493
Cc1ccc(-n2c(Cc3cccn3C)nnc2SCC(=O)N2CCN(c3ccccc3)CC2)cc1	-0.835
O=C(NC1CCCC1)C1CCN(c2nccs2)CC1	0.382
CC(C)(C)C(=O)NC(=S)NCCc1ccccc1	-0.0291
c1ccc(-n2nnnc2-n2ccnc2)cc1	0.463
Cn1c(=O)c2c(nc(SCC(=O)NCc3ccco3)n2C)n(C)c1=O	0.332
O=C(c1ccccc1)N(Cc1ccc(F)cc1)C1CCS(=O)(=O)C1 (stereo not given)	-0.0413
COc1cccc(N2CCN(CC(=O)C34CC5CC(CC(C5)C3)C4)CC2)c1	0.0526
O=C(/C=C/c1ccccc1)C1C(=O)c2ccccc2C1=O	4.21 (active)
CCNCc1cc(Br)c(OCC(=O)Nc2ccccc2)c(OC)c1	1.18
S=c1[nH]nc(C2CCCCC2)n1/N=C/c1cccs1	2.48
Cc1onc(-c2c(F)cccc2Cl)c1C(=O)Nc1cccc2nsnc12	2.67
COc1ccc(NC(=O)c2nc[nH]c2C(=O)Nc2ccccc2C)cc1	0.48
CCC(c1nnc(SCC(=O)Nc2nnc(-c3ccccc3)o2)o1)N(C)C (stereo not given)	-0.0751
CCn1c(C(=O)N2CCC(C(=O)N3CCN(c4ccccn4)CC3)CC2)cc2sccc21	0.181
CCCN(Cc1ccc(N(C)C)cc1)CC1CC1	-0.858
O=C(Nc1nc2ccc(S(=O)(=O)N3CCCCC3)cc2s1)C1CCCO1 (stereo not given)	-0.0835
Fc1ccc(NC(=S)N/N=C/c2cccc(Br)c2)c(F)c1	3.61 (active)

SMILES	z-score
COc1ccc(Oc2coc3cc(OC(=O)N4CCOCC4)ccc3c2=O)cc1	-0.0315
Cc1ccccc1OCC(=O)O/N=C(\N)Cc1ccc(Cl)cc1	-0.483
Clc1cccc(-c2cc3nc4c(c(N5CCNCC5)n3n2)CCCC4)c1	2.71
O=C(Cc1nc(=O)c2ccccc2s1)Nc1ccccc1	-0.368
COc1cccc(C2C(C(C)=O)=C(O)C(=O)N2CCc2c[nH]c3ccccc23)c1 (stereo not given)	-0.32
Cc1ccc(-c2nc3cnccn3c2Nc2ccccc2)o1	-0.467
Cc1ccnc(NC(=O)CCC(=O)N(CC(=O)NC2CCCCC2)c2cccc(C)c2C)c1	-0.622
Cc1cccc(C(=O)NCC2CCCO2)c1 (stereo not given)	2.21
CCCCSCCCNC(=O)Nc1cccc(OC)c1	-0.211
COC(=O)c1ccc(OC(=O)c2ccccc2F)cc1	0.198
O=C(CC(c1ccco1)C1CCCCC1=O)c1ccccc1 (stereo not given)	-0.656
O=C(Nc1nnc(-c2ccccc2Cl)o1)c1ccc(S(=O)(=O)N2CCCCCC2)cc1	13.1 (active)
Cn1c(CN2CCN(C(=O)c3ccccc3)CC2)nc2cc([N+](=O)[O-])ccc21	0.0497
O=C(c1ccc(CS(=O)(=O)c2ccc(Br)cc2)o1)N1CCN(c2ncccn2)CC1	3.31 (active)
Cc1ccc(N2CC(C(=O)N/N=C/c3sccc3C)CC2=O)cc1 (stereo not given)	3.3 (active)
O=C1C(=O)N(CNc2cccnc2)c2ccccc21	-0.21
COc1cnc(-c2ccccn2)nc1Sc1ccc(Cl)cc1	-0.328
CC(Oc1cccc(Cl)c1)C(=O)Nc1ccc([N+](=O)[O-])cn1 (stereo not given)	-0.576
Cc1cc(C)[n+]2n1C(=O)C(c1ccccc1)=C2[O-]	2.57
CCNC(=S)N/N=C(\C)c1ccc(Cl)s1	4.7 (active)
Cc1ccc(NC(=O)CSc2nnc(CCCCCNC(=O)OC(C)(C)C)o2)c(C)c1	0.493
O=C(NNC(=S)Nc1cccc(C(F)(F)F)c1)c1ccccc1Cl	0.86
Cc1cccc(NC(=S)N/N=C2/CCCCc3ccccc32)c1	0.797
CCOc1ccc(C(=O)NC(=S)Nc2ccc(NC(=O)c3ccco3)c(C)c2)cc1[N+](=O)[O-]	-0.187
O=C(C[n+]1ccc2ccccc2c1)Nc1cc(C(F)(F)F)ccc1Cl	-0.746

SMILES	z-score
CC1(C)CC(=O)c2sc(NC(=O)CN3CCOCC3)nc2C1	0.431
COCCn1c(=S)[nH]c2ncccc2c1=O	0.35
Cc1cc(C(=O)COc2ncnc3sccc23)c(C)n1C1CC1	-0.349
Cc1nnc(NC(=O)c2ccco2)s1	3.93 (active)
Cc1nc(N)nc(OCC(F)(F)C(F)F)c1Br	-0.145
Cc1c(NC(=O)CCC2CCCCC2)c(=O)n(-c2ccccc2)n1C	2.9
Cc1cccc(-n2c(C)nc3c(cnn3-c3ccc(F)cc3)c2=O)c1	1.02
Cc1nnc(SCC(=O)NCc2ccco2)n1-c1ccccc1	-0.0052
Cc1ccc(C(=O)CSc2nc3ccccc3c(=O)n2-c2ccccc2)s1	0.061
O=C(Nc1cc(C(=O)N2CCCC2)ccc1N1CCCC1)c1ccccc1	-1.7
CNC(=S)N/N=C/c1c(C)nn(-c2cccc(Cl)c2)c1Cl	-0.134
Cc1sc(NC(=O)c2ccco2)c(C(=O)c2ccc(Cl)cc2)c1C	-0.135
CCn1nnc(NC(=O)c2cccnc2Cl)n1	-0.48
COc1ccc(-c2csc(NC(=O)c3nc(-c4ccccc4)oc3C)n2)cc1	0.528
COCC(=O)Nc1ccc([N+](=O)[O-])cc1C	2.3
CCc1c(C)nc2ncnn2c1Nc1ccc(C(C)=O)cc1	0.0606
COc1ccc(N/C(C)=C2/C(=O)C(=O)N(CCO)C2c2ccc([N+](=O)[O-])cc2)cc1 (stereo not given)	-0.701
CCOC(=O)c1cc(C#N)c(Oc2ccc(F)cc2)nc1-c1ccccc1	-0.0477
O=C(CCCCCn1c(=S)[nH]c2ccccc2c1=O)N1CCOCC1	-0.155
Cc1ccc(Cn2c(SCC(N)=O)nc3c2c(=O)n(C)c(=O)n3C)cc1	-0.328
NC(=S)N/N=C/c1ccc(-c2cc(Cl)cc(Cl)c2)o1	0.987
Cc1ccc(S(=O)(=O)NCCCCCC(N)=O)cc1	0.00872
Cc1ccc(CNC(=O)COC(=O)CSc2cc(C)c(Br)cc2C)cc1	0.22
Cc1ccc2cccc(NC(=O)C(F)(F)F)c2n1	0.599
CCCCOC(=O)c1ccc(NC(=S)NC(=O)c2c(Cl)cnn2C)cc1	11.2 (active)
